In assay [1] the target is MAP kinase-activated protein kinase 2 (Homo sapiens) (UniProt P49137). The conditions noted are these: at 10 µM.
The target in assay [2] is MAP kinase-activated protein kinase 3 (Homo sapiens) (UniProt Q16644). The settings on record: at 10 µM.
The target of assay [3] is Serine/threonine-protein kinase MARK1 (Homo sapiens) (UniProt Q9P0L2). The conditions noted are these: at 1 µM.
Assay [4] has the same target. The conditions noted are these: at 10 µM.
Assay [5] has as its target Dual specificity mitogen-activated protein kinase kinase 1 (Homo sapiens) (UniProt Q02750). The settings on record: at 1 µM.
Assay [6] shares this target. The settings on record: at 10 µM.
Assay [7] has as its target Maternal embryonic leucine zipper kinase (Homo sapiens) (UniProt Q14680). The settings on record: at 1 µM.
Assay [8] shares this target. The conditions noted are these: at 10 µM.
Assay [9] deals with Misshapen-like kinase 1 (Homo sapiens) (UniProt Q8N4C8). The settings on record: at 1 µM.
Sequence of Misshapen-like kinase 1 (Homo sapiens) (Q8N4C8 whole entry, looked up): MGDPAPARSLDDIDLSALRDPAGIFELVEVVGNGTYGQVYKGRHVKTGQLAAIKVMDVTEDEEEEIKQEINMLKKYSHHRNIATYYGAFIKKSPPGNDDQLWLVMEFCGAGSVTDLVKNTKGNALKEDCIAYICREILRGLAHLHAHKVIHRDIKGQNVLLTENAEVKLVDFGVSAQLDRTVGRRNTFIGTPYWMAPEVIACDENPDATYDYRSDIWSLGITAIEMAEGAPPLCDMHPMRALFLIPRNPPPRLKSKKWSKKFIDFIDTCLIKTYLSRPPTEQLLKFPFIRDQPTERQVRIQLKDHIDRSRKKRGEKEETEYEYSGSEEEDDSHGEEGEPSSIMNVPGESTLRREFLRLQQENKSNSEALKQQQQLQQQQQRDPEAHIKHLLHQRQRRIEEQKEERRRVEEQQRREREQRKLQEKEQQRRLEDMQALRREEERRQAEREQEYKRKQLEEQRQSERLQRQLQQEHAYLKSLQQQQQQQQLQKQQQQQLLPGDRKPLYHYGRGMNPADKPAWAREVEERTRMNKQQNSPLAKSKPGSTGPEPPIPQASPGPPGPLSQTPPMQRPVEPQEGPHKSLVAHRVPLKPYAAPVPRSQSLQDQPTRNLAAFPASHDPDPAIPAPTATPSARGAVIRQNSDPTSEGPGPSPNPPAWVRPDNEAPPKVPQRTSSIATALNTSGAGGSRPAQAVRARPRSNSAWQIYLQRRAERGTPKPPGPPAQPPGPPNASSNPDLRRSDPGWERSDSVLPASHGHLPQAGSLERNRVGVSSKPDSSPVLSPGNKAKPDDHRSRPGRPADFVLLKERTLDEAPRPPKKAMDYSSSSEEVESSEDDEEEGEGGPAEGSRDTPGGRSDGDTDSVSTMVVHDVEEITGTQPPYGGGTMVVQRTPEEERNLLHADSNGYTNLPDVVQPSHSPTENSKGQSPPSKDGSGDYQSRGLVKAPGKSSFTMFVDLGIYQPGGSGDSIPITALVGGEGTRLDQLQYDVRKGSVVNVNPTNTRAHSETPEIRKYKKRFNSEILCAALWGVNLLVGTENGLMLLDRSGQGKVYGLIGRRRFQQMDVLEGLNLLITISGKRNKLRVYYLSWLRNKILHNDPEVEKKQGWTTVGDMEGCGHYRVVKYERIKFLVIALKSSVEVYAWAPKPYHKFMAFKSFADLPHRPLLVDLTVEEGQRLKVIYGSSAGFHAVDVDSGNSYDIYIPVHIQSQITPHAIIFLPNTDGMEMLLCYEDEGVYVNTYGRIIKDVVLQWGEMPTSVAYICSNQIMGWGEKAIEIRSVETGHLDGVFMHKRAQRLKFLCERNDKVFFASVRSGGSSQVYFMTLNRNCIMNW
For assay [10] the target is unchanged. The settings on record: at 10 µM.

The structures appear in SMILES notation.

Sequence of MAP kinase-activated protein kinase 3 (Homo sapiens) (Q16644 whole entry, looked up): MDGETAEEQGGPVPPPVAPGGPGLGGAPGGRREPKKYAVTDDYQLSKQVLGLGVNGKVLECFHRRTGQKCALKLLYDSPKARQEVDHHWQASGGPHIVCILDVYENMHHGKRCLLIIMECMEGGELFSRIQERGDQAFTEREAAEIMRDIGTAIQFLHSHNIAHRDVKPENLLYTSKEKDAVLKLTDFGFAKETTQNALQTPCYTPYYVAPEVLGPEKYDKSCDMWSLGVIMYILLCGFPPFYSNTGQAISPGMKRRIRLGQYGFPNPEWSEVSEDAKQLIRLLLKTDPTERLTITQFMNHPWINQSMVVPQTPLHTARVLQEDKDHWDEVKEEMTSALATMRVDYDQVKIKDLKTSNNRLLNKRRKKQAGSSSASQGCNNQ
Sequence of Dual specificity mitogen-activated protein kinase kinase 1 (Homo sapiens) (Q02750 whole entry): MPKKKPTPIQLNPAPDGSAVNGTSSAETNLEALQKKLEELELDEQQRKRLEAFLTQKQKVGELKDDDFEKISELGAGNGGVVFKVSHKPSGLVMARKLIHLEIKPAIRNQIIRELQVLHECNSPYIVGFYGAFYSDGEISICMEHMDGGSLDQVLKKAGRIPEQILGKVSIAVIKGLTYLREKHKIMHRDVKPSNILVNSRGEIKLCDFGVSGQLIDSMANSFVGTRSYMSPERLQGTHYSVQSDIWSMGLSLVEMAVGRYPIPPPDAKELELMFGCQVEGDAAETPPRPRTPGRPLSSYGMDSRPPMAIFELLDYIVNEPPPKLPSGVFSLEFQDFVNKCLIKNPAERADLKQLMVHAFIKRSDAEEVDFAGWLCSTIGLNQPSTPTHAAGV
Sequence of MAP kinase-activated protein kinase 2 (Homo sapiens) (P49137 whole entry, looked up): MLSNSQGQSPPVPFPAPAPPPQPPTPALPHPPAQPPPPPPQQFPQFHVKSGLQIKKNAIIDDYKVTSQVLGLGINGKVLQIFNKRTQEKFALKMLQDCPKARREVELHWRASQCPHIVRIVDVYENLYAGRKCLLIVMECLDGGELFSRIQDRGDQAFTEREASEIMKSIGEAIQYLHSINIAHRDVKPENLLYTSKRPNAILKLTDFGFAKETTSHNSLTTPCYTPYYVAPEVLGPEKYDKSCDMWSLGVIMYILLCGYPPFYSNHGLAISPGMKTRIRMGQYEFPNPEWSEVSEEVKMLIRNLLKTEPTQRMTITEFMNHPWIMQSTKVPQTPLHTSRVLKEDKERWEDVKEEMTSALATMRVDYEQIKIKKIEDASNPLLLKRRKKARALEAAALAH
Sequence of Serine/threonine-protein kinase MARK1 (Homo sapiens) (Q9P0L2 whole entry, looked up): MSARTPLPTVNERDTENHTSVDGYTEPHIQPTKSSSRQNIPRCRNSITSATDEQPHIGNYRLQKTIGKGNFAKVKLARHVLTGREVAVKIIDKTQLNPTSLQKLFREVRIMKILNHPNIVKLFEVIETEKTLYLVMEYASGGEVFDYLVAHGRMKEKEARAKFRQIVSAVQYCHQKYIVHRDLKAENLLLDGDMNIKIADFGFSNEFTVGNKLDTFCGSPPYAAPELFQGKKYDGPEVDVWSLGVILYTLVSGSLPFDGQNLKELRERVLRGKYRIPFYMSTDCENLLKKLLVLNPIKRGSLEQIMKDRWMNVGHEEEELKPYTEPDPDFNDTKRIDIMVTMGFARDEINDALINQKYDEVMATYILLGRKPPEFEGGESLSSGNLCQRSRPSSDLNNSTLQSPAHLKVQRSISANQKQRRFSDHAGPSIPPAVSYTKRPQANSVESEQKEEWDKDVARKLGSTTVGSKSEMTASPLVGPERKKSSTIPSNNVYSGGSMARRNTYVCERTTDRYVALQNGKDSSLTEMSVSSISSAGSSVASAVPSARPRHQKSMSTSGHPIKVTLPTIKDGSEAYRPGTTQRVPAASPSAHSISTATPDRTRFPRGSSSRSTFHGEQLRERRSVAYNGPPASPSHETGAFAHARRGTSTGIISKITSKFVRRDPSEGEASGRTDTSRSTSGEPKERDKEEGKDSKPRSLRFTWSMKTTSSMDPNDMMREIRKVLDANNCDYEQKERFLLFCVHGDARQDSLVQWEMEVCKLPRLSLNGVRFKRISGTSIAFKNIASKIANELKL
Sequence of Maternal embryonic leucine zipper kinase (Homo sapiens) (Q14680 whole entry, looked up): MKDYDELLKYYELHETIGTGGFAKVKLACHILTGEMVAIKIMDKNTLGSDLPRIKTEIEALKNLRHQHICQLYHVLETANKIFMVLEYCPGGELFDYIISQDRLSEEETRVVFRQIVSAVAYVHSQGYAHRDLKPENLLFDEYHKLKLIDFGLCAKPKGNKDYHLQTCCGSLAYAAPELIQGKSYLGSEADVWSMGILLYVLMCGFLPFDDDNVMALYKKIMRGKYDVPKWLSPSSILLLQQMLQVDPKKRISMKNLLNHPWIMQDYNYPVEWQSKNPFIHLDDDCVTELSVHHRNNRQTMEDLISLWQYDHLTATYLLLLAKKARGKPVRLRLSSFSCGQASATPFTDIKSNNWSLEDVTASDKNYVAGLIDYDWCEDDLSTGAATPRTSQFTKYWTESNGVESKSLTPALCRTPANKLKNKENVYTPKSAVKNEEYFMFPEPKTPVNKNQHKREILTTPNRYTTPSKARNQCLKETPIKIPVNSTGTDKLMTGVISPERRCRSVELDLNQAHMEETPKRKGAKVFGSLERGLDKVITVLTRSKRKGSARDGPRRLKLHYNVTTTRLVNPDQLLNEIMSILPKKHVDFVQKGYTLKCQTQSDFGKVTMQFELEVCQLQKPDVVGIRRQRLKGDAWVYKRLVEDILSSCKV

`O=C1NC(=O)c2cc(Nc3ccc(F)cc3)c(Nc3ccc(F)cc3)cc21`: the residual activity in assay [1] came to 93%; in assay [2] it was 69%; in [3], 82%; in assay [4], 75%; in assay [5] it was 109%; in [6] it was 122%. Also, the residual activity in assay [7] amounted to 89%; in [8], 76%; in assay [9], 83%; in [10] it was 71%.

For the compound `Oc1n[nH]c2nnc(-c3c(-c4ccccc4)nn4ccccc34)cc12`, the residual activity was determined as 90% in assay [1]; 86% in assay [2]; 75% in assay [3]; 76% in assay [4]; 104% in assay [5]; 109% in [6]. Further, the residual activity in [7] worked out at 53%; in assay [8], 36%; in [9], 105%; in assay [10] it was 92%.

Take `CC#CC(=O)Nc1cc2c(Nc3ccc(F)c(Cl)c3)ncnc2cn1`: the residual activity in assay [1] worked out at 92%; in assay [2], 96%; in assay [3], 87%; in [4], 83%; in assay [5] it was 111%; in [6] it was 103%. Besides, the residual activity in assay [7] was 76%; in assay [8] it was 99%; in assay [9], 96%; in [10] it was 91%.

As for `Cc1nc(-c2ccccc2)c(-c2ccncc2)o1`, the residual activity stood at 110% in assay [1]; 101% in assay [2]; 97% in assay [3]; 89% in assay [4]; 105% in assay [5]; 106% in assay [6]. The residual activity in [7] turned out to be 104%; in [8], 89%; in assay [9], 118%; in assay [10], 88%.

On to `CN(C)c1ccc(/C=C2\C(=O)Nc3ccccc32)cc1`, for which the residual activity in assay [1] was 93%; in assay [2] it was 94%; in assay [3], 83%; in [4], 49%; in assay [5], 114%; in [6], 73%. The residual activity in assay [7] was found to be 49%; in [8], 26%; in assay [9], 82%; in assay [10], 30%.

Turning to `Cn1nc2c3c(cccc31)C(=O)c1ccccc1-2`, the residual activity in [1] was 73%; in assay [2] it was 66%; in assay [3], 76%; in [4], 62%; in assay [5], 95%; in assay [6], 91%. Besides, the residual activity stood at 67% in assay [7], 59% in [8], 93% in [9] and 80% in [10].

`CCOc1cc2ncnc(Nc3cccc(Br)c3)c2cc1OCC`: the residual activity in [1] came out at 72%; in assay [2] it was 82%; in assay [3], 82%; in assay [4], 69%; in assay [5], 117%; in assay [6], 50%. For the same compound, the residual activity in assay [7] was determined as 91%; in assay [8] it was 62%; in [9] it was 88%; in assay [10], 50%.

For the compound `Oc1ccc(-c2nc(-c3ccc(F)cc3)c(-c3ccncc3)[nH]2)cc1`, the residual activity in [1] was 105%; in assay [2], 102%; in [3], 95%; in assay [4], 97%; in assay [5], 90%; in assay [6], 104%. The residual activity in assay [7] was found to be 92%; in assay [8], 46%; in assay [9], 91%; in assay [10], 49%.

Regarding `Cc1ccc(NC2=CC(=O)c3sc(C)nc3C2=O)cc1`, the residual activity in [1] turned out to be 87%; in [2] it was 61%; in [3] it was 87%; in assay [4], 80%; in assay [5], 99%; in [6], 116%. Further, the residual activity in assay [7] worked out at 95%; in assay [8], 85%; in [9] it was 106%; in [10], 94%.

Take `O=[N+]([O-])c1ccc(-c2nc(-c3ccc(F)cc3)c(-c3ccncc3)[nH]2)cc1`: the residual activity in [1] came to 102%; in assay [2], 104%; in assay [3], 91%; in assay [4] it was 90%; in [5], 109%; in [6], 127%. Besides, the residual activity in assay [7] worked out at 97%; in assay [8], 87%; in [9] it was 74%; in assay [10] it was 63%.

As for `Oc1c2ccccc2c2c3c(cccc13)N=N2`, the residual activity worked out at 69% in [1]; 103% in assay [2]; 38% in assay [3]; 6% in [4]; 75% in assay [5]; 50% in assay [6]. Moreover, the residual activity worked out at 13% in [7], 0% in [8], 86% in assay [9] and 50% in assay [10].

Turning to `COc1cccc(-c2cc(=O)c3ccccc3o2)c1N`, the residual activity in [1] is 78%; in assay [2], 97%; in assay [3], 87%; in assay [4], 85%; in [5], 103%; in assay [6] it was 111%. Besides, the residual activity in [7] is 109%; in assay [8], 113%; in assay [9], 98%; in assay [10] it was 96%.

Consider `COc1cc2ncnc(Nc3ccc(O)c(Br)c3)c2cc1OC`, for which the residual activity in [1] is 106%; in [2], 106%; in assay [3] it was 70%; in [4], 54%; in assay [5] it was 119%; in [6], 80%. The residual activity is 73% in assay [7], 28% in assay [8], 83% in assay [9] and 47% in [10].

As to `O=C(Nc1cccc(Nc2cc(Nc3cccc(C(F)(F)F)c3)ncn2)c1)C1CC1`, the residual activity was 71% in [1]; 91% in assay [2]; 83% in assay [3]; 79% in [4]; 78% in [5]; 88% in [6]. For the same compound, the residual activity in assay [7] was determined as 89%; in assay [8], 89%; in assay [9], 105%; in [10], 97%.

Regarding `CC(=O)O/N=C1\C(=C2\C(=O)Nc3cc(Br)ccc32)Nc2ccccc21`, the residual activity turned out to be 93% in assay [1]; 90% in [2]; 77% in assay [3]; 39% in assay [4]; 98% in assay [5]; 113% in [6]. In addition, the residual activity in assay [7] was found to be 69%; in assay [8], 52%; in assay [9], 103%; in [10], 86%.

Regarding `COc1ccc(S(=O)(=O)N(CCO)c2ccccc2CN(C)C/C=C/c2ccc(Cl)cc2)cc1`, the residual activity is 73% in [1]; 84% in assay [2]; 83% in assay [3]; 77% in [4]; 97% in assay [5]; 79% in [6]. Also, the residual activity came out at 90% in assay [7], 63% in assay [8], 98% in assay [9] and 97% in assay [10].

`c1ccc2c(-c3ccncc3)c[nH]c2c1`: the residual activity in [1] came to 94%; in assay [2], 101%; in assay [3], 81%; in [4], 77%; in assay [5], 87%; in [6] it was 75%. In addition, the residual activity in [7] was determined as 91%; in assay [8], 76%; in assay [9], 85%; in [10], 43%.

(Values after ChEMBL document CHEMBL2218924, “A broad activity screen in support of a chemogenomic map for kinase signalling research and drug discovery” (Biochem J, 2013).)
